From the supplement of paper PMC8728848
Only a selection was taken, and the strongest signals are over-represented in it overall.

Tests used:
Assay in all cases: glycan array binding signal (z-score within array); higher = stronger binding
Settings in all cases: glycan notation: IUPAC condensed, linker removed
Fuc(a1-2)Gal(b1-3)GalNAc = biological target: Fuc(a1-2)Gal(b1-3)GalNAc
In short: (§1)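 The Consortium for Functional Glycomics database supplied 3228 glycan arrays, of which those lacking an available protein sequence were dropped. The binding signal, a within-array Z-score, was averaged across arrays of the same protein sequence and across linkers. Negative scores can be read as non-binding.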

[1] = biological target: Fuc(a1-2)Gal(b1-3)GalNAc(b1-4)[Neu5Ac(a2-3)]Gal(b1-4)Glc
In short: as §1

[2] = biological target: Fuc(a1-2)Gal(b1-4)GlcNAc(b1-3)Gal(b1-4)GlcNAc
In short: as §1

[3] = biological target: Fuc(a1-2)Gal6S(b1-4)GlcNAc
In short: as §1

[4] = biological target: Fuc(a1-3)[Gal(b1-4)]GlcNAc(b1-4)Gal(b1-4)[Fuc(a1-3)]GlcNAc(b1-4)Gal(b1-4)[Fuc(a1-3)]GlcNAc
In short: as §1

[5] = biological target: Fuc(a1-3)[Gal(b1-4)]GlcNAc6S
In short: as §1

[6] = biological target: Fuc(a1-3)[GalNAc(b1-4)]Gal(b1-4)GlcNAc
In short: as §1

[7] = biological target: Gal(a1-3)Gal(b1-4)[Fuc(a1-3)]GalNAc
In short: as §1

Gal3S(b1-4)GlcNAc6S = biological target: Gal3S(b1-4)GlcNAc6S
In short: as §1

Gal6S(b1-4)Glc6S = biological target: Gal6S(b1-4)Glc6S
In short: as §1

Gal6S(b1-4)GlcNAc = biological target: Gal6S(b1-4)GlcNAc
In short: as §1

Glc(b1-6)Glc = biological target: Glc(b1-6)Glc
In short: as §1

[8] = biological target: GlcNAc(a1-6)Gal(b1-4)GlcNAc
In short: as §1

[9] = biological target: GlcNAc(b1-3)Gal(b1-4)GlcNAc(b1-3)Gal(b1-4)GlcNAc
In short: as §1

[10] = biological target: GlcNAc(b1-3)[GlcNAc(b1-6)]GlcNAc
In short: as §1

[11] = biological target: GlcNAc(b1-4)Gal(b1-4)GlcNAc
In short: as §1

[12] = biological target: GlcNAc(b1-4)[GlcNAc(b1-6)]GalNAc
In short: as §1

Kdn(a2-3)Gal(b1-4)GlcNAc = biological target: Kdn(a2-3)Gal(b1-4)GlcNAc
In short: as §1

[13] = biological target: Man(a1-2)Man(a1-2)Man(a1-3)[Man(a1-2)Man(a1-6)[Man(a1-3)]Man(a1-6)]Man(b1-4)GlcNAc(b1-4)GlcNAc
In short: as §1

[14] = biological target: Neu5Ac(a2-3)Gal(b1-3)GlcNAc
In short: as §1

[15] = biological target: Neu5Ac(a2-3)Gal(b1-4)[Fuc(a1-3)]GlcNAc(b1-3)Gal(b1-4)GlcNAc
In short: as §1

[16] = biological target: Neu5Ac(a2-8)Neu5Ac(a2-8)Neu5Ac(a2-3)[GalNAc(b1-4)]Gal(b1-4)Glc
In short: as §1

[17] = biological target: Neu5Gc(a2-3)Gal(b1-4)GlcNAc
In short: as §1

B1: KCR (Mus musculus), P70194 (protein)
chain: MKEAELNRDMARYCTDNQCVSLQPQGLGPKSAALMAPRTLRHVQVILALMVVTVIFSLLALFVVASQPWRPEWNKEPPSLLLRGSNNSGHDNHSQFVRETEMQVAIQRLRDYEENSSSCHKEVQILKYQMDNVSSLVQLLGSHLEDVNADILQTKDVLKESGALALETQALRSSLEVASADIHSLRGDLEKANAMTSQTRGLLKSSTENTSAELHVLGRGLEEAQSEIQALRGSLQSANDLSSQTQGFLQHSMDNISAQIQTVRDGMERAGEKMNSLKKELETLTAQTQKANGHLEQTDAQIQGLKAELKSTSSLNSRIEVVNGQMKDASRELQTLRRDLSDVSALKSNVQMLQSNLQRAKTEMQTLKADLQATKALTAKIQGEQNRLGALQEAVAAQKQEQKTQNQVLQLIAQNWKYFNGNFYYFSRDKKPWREAEKFCTSQGAHLASVTSQEEQAFLVQTTSSGDHWIGLTDQGTEGIWRWVDGTPFNNAQSKGFWGKNQPDNWRHRNGEREDCVHVRQQWNDMACGSSYPWVCKKSTGWSAARVG
glycan array binding signal (z-score) (Fuc(a1-2)Gal(b1-3)GalNAc): -0.72 | glycan array binding signal (z-score) [1]: -0.426 | glycan array binding signal (z-score) [2]: -0.635 | glycan array binding signal (z-score) [3]: 0.367 | glycan array binding signal (z-score) [4]: 4.39 | glycan array binding signal (z-score) [5]: 3.94 | glycan array binding signal (z-score) [6]: 3.06 | glycan array binding signal (z-score) [7]: 0.117 | glycan array binding signal (z-score) (Gal3S(b1-4)GlcNAc6S): 0.95 | glycan array binding signal (z-score) (Gal6S(b1-4)Glc6S): 2.48 | glycan array binding signal (z-score) (Gal6S(b1-4)GlcNAc): 0.769 | glycan array binding signal (z-score) (Glc(b1-6)Glc): -0.566 | glycan array binding signal (z-score) [8]: 2.47 | glycan array binding signal (z-score) [9]: -0.465 | glycan array binding signal (z-score) [10]: -0.721 | glycan array binding signal (z-score) [11]: -0.82 | glycan array binding signal (z-score) [12]: -0.917 | glycan array binding signal (z-score) (Kdn(a2-3)Gal(b1-4)GlcNAc): -0.623 | glycan array binding signal (z-score) [13]: -0.336 | glycan array binding signal (z-score) [14]: -0.592 | glycan array binding signal (z-score) [15]: 0.119 | glycan array binding signal (z-score) [16]: 0.254 | glycan array binding signal (z-score) [17]: -0.288
